Experiment [1] in a line: Nuclear factor erythroid 2-related factor 2/antioxidant responsive element (Nrf2/ARE) small molecule agonists: qHTS cell viability counter screen in human keratinocytes (AID 1919968; active = well fitted curve in the direction sought with a large enough effect in the repeat runs; an effect the other way counts as inactive or inconclusive; also: nearly all actives have a fitted effect of over 55% in size). A digest of the protocol:
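HaCaT ARE reporter line, 1,500 cells/well; 5 h settle, 37 C/5% CO2; cpd in DMSO pinned; 23 h exposure; CellTiter-Fluor, 1 h; fluorescence.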

Experiment [2] can be described thus: Nuclear factor erythroid 2-related factor 2/antioxidant responsive element (Nrf2/ARE) small molecule agonists: luciferase reporter gene qHTS assay in human keratinocytes (AID 1919969). Also: nearly all actives have a fitted effect of over 35% in size. Also: potency is read from the fitted curve at half-maximal effect. In general terms: In a reporter assay the amount or activity of a reporter protein is the signal.
Experiment [3] concerns the target Gonadotropin-releasing hormone receptor (Homo sapiens) (UniProt P30968). In words: Human gonadotropin-releasing hormone receptor (GnRHR) small molecule agonists, calcium flux assay in GnRHR-HEK293 cells (AID 1920063). Also: nearly all actives have a fitted effect of over 35% in size. In short, it runs like this: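 GnRHR-HEK293, 1500 cells/well, 18 h 37 C/5% CO2; Ca dye 1 h 37 C; cpd pinned (DMSO), agonist mode; kinetic FL 480/540, 3 min, 1 s reads; 15 conc, n=3.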
(Calcium flux is commonly read through the fluorescence of an indicator in the cells.)

The target in experiment [4] is KiSS-1 receptor (Homo sapiens) (UniProt Q969F8). In words: Human kisspeptin (KISS1R) small molecule agonists, calcium flux assay in KISS1R-HEK293 cells (AID 1920064; active = well fitted curve in the direction sought with a large enough effect in the repeat runs; an effect the other way counts as inactive or inconclusive). In short, it runs like this:
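Stable human KISS1R HEK293 line; 18 h plating, 37 C/5% CO2; calcium dye 1 h 37 C; compound pin transfer; kinetic fluorescence Ex/Em 480/540, 3 min.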

The nature of experiment [5]: G protein-coupled receptor (GPCR) small molecule agonists, calcium flux assay: HEK293 wild type cell line counter screen (AID 1920065). In short, it runs like this:
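Kinetic fluorescence at Ex/Em 480/540, recorded every second over 3 min, served as the read-out after compound addition. Each compound was tested at 15 concentrations in triplicate on cells pre-loaded with calcium dye for 1 h.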

A short description of experiment [6]: p53 small molecule agonists, cell-based qHTS assay with human liver microsomes (AID 1963577).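 Also: p53 response element beta-lactamase reporter cells with liver microsomes plus NADPH.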 In short, it runs like this: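 With metabolic activation: human liver microsomes (0.5 mg/mL final) plus NADPH (0.5 mg/mL final) added alongside compounds to p53RE-bla cells; 16 h 37 C exposure; beta-lactamase read by LiveBLAzer fluorescence.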
Experiment [7] is described as follows: p53 small molecule agonists, cell-based qHTS assay with rat liver microsomes (AID 1963578). In short, it runs like this: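 Metabolic activation by rat liver microsomes and NADPH, each 0.5 mg/mL final, added right after compounds to p53RE-bla reporter cells (4,000/well, plated 5 h earlier). 16 h at 37 C, then LiveBLAzer substrate for 2 h at room temperature in the dark; fluorescence read-out.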
On the technique in general: In qHTS, concentration-response curves come from the screen itself.

The nature of experiment [8]: p53 small molecule agonists, cell-based qHTS assay with human liver microsomes: qHTS cell viability counter screen (AID 1963579). Also: nearly all actives have a fitted effect of over 45% in size. Also: potency is read from the fitted curve at half-maximal effect. A digest of the protocol: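 Metabolic activation used human liver microsomes and NADPH, both 0.5 mg/mL final, over 16 hours at 37 C on p53RE-bla cells (4,000/well). Cytotoxicity measured by CellTiter-Glo luminescence, 30 min at room temperature.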

The nature of experiment [9]: p53 small molecule agonists, cell-based qHTS assay with rat liver microsomes: qHTS cell viability counter screen (AID 1963580). Also: nearly all actives have a fitted effect of over 45% in size. A digest of the protocol:
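Intracellular ATP, by CellTiter-Glo luminescence, defines viability. HCT-116 p53RE-bla cells, 4,000 per well, were compound-treated in the presence of rat liver microsomes and NADPH for 16 h at 37 C.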

Experiment [10] can be described thus: p53 small molecule agonists, cell-based qHTS assay: qHTS cell viability counter screen (AID 1963581). Also: nearly all actives have a fitted effect of over 45% in size. A digest of the protocol:
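HCT-116 p53RE-bla cells, 4,000/well, plated 5 h before compound pin transfer; 16 h at 37 C; bla substrate 2 h RT; then CellTiter-Glo, 30 min RT, luminescence.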

A short description of experiment [11]: p53 small molecule agonists, cell-based qHTS assay (AID 1963582; active = well fitted activation curve with a large enough effect in the signal ratio in the repeat runs, not every such curve was filed as active; the % refers to the signal ratio). A digest of the protocol: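 Reporter line: p53RE-bla. Pre-incubation 5 h, 37 C, 5% CO2; compound (DMSO, pin tool) 16 h, 37 C; B/G FRET substrate 2 h RT; fluorescence intensity read.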
The target in experiment [12] is 5-hydroxytryptamine receptor 2A (Homo sapiens) (UniProt P28223). In words: 5-hydroxytryptamine receptor 2A (HTR2A) small molecule antagonists, cell-based qHTS assay (AID 1963586). Also: nearly all actives have a fitted effect of over 45% in size. Also: potency is read from the fitted curve at half-maximal effect. In short, it runs like this:
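Antagonist-mode intracellular calcium assay: DOI (4 nM) added after 5 min compound pre-incubation at room temperature to dye-loaded HTR2A-CHO cells. Fluorescence followed for 3 min, sampled every second.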

Experiment [13] shares this target. Briefly: 5-hydroxytryptamine receptor 2A (HTR2A) small molecule agonists, cell-based qHTS assay (AID 1963587). Also: nearly all actives have a fitted effect of over 30% in size. In short, it runs like this:
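Kinetic calcium-flux fluorescence (2 min, 1 sec intervals) after compound addition in agonist mode. HTR2A-CHO cells were cultured 18 h, then dye-loaded 1 h at 37 C.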

In experiment [14] the target is Muscarinic acetylcholine receptor M1 (Homo sapiens) (UniProt P11229). Briefly: Cholinergic receptor muscarinic 1 (CHRM1) small molecule antagonists, cell-based qHTS assay (AID 1963588). Also: nearly all actives have a fitted effect of over 40% in size. A digest of the protocol:
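CHRM1-CHO calcium-flux assay, antagonist mode. Cells were seeded 18 h, dye-loaded 1 h at 37 C and given compound for 5 min at RT, then acetylcholine was added at 50nM. FDSS fluorescence was read 3 min; 15 concentrations, three runs.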

Experiment [15] shares this target. Briefly: Cholinergic receptor muscarinic 1 (CHRM1) small molecule agonists, cell-based qHTS assay (AID 1963589). Also: nearly all actives have a fitted effect of over 35% in size. In short, it runs like this: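 Human M1 in stable CHO line; 18 h plating, 1 h dye load 37 C; cpd added (agonist mode); Ca2+ fluorescence kinetic read, 1 s intervals; 15 conc, 3 runs.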
The nature of experiment [16]: cAMP Responsive Elements (CRE) small molecule agonists, cell-based qHTS assay (AID 1963590). A digest of the protocol: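 HEK 293T CRE-bla, 2,000 cells/well, 18 h preincubation 37 C/5% CO2; cpds (DMSO) pinned, 3 h; LiveBLAzer B/G FRET substrate, 2 h RT.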
Experiment [17] can be described thus: cAMP Responsive Elements (CRE) small molecule antagonists, cell-based qHTS assay (AID 1963591; active = well fitted inhibition curve with a large enough effect in the signal ratio in the repeat runs, not every such curve was filed as active; the % refers to the signal ratio). In short, it runs like this:
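Beta-lactamase reporter read by FRET substrate (LiveBLAzer B/G) after 2 h at room temperature. CRE-bla HEK293T cells had received compound plus 0.25 uM (final) NKH477 for 3 h at 37 °C.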

In experiment [18] the target is Beta-2 adrenergic receptor (Homo sapiens) (UniProt P07550). Briefly: Adrenergic beta2 receptor (ADRB2) small molecule antagonists, cell-based qHTS assay (AID 1963592). Also: series mostly up to about 92 µM; nearly all actives have a fitted effect of over 50% in size. In short, it runs like this:
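Cells (CHO, stable ADRB2 overexpression) incubated 18-20hr at 37C; compounds added from DMSO; agonist mix (1nM isoproterenol, 100uM IBMX, 25uM Ro-20-1724) added; 0.5hr RT; d2-cAMP and anti-cAMP-cryptate added; 1hr RT; 665/615 nm read.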

Experiment [19] addresses D(2) dopamine receptor (Homo sapiens) (UniProt P14416). In words: Dopamine D2 receptor (DRD2) small molecule agonists, cell-based qHTS assay (AID 1963594). Also: nearly all actives have a fitted effect of over 35% in size. In short, it runs like this:
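cAMP accumulation in DRD2-HEK293 cells measured by HTRF after 1 h detection; compounds added 10 min before NKH477 (200nM […]) forskolin-analogue stimulation, 30 min at room temperature, with Ro20-1724 present at 0.1 mM final.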

For experiment [20] the target is unchanged. Briefly: Dopamine D2 receptor (DRD2) small molecule antagonists, cell-based qHTS assay (AID 1963595; active = well fitted inhibition curve with a large enough effect in the signal ratio in the repeat runs, with a control signal flat; the % refers to the signal ratio). In short, it runs like this:
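Readout: HTRF cAMP, cAMP-d2 competing with cellular cAMP for anti-cAMP cryptate, read after 1 h. Cells: DRD2-HEK293. Conditions: 0.1 mM Ro20-1724, 12 nM quinpirole, 200 nM NKH477, 30 min RT.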

The record followed here is PubChem BioAssay (Tox21).

The structures appear in SMILES notation. “And” between values parts separate entries of the source, which are not always exact repeats. Equal entries are not always repeated. Inconclusive results are not listed. More than one record can exist for a structure, and the calls need not agree. The source made the active and inactive calls. Unless noted, calls follow the shape of the full dose curve.

Gonadotropin-releasing hormone receptor (Homo sapiens), sequence (P30968 whole entry, looked up): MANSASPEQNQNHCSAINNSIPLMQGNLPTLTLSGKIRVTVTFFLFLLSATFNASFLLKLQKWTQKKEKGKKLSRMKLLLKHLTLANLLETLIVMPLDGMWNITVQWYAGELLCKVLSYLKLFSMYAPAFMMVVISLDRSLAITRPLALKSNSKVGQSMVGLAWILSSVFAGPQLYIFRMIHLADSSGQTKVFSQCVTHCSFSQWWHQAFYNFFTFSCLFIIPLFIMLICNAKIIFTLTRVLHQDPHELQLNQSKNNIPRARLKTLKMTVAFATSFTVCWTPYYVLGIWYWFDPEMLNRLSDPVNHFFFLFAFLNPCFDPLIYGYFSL
Beta-2 adrenergic receptor (Homo sapiens), sequence (P07550 whole entry, looked up): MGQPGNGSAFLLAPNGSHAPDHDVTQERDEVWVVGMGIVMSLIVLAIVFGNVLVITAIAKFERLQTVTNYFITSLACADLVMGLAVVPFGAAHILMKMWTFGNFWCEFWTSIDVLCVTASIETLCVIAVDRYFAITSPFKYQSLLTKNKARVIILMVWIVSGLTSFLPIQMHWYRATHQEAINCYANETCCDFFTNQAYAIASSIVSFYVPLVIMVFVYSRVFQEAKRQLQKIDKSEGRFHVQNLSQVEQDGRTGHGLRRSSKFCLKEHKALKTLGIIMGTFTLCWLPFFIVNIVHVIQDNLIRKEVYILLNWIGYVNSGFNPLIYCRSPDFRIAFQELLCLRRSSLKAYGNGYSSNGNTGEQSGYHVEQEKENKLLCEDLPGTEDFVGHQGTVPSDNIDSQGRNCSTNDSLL
Muscarinic acetylcholine receptor M1 (Homo sapiens), sequence (P11229 whole entry, looked up): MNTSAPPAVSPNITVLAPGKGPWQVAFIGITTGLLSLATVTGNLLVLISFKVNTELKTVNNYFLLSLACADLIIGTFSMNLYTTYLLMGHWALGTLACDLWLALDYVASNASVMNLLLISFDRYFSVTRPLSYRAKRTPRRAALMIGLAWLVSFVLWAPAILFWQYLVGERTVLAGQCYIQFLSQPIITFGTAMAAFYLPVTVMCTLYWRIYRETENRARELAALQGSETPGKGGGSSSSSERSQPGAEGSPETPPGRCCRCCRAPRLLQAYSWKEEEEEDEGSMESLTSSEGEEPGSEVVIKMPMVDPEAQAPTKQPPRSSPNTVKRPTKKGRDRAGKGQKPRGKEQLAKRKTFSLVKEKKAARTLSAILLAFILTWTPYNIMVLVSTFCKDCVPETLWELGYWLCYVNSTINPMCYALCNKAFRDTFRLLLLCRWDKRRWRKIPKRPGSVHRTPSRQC
D(2) dopamine receptor (Homo sapiens), sequence (P14416 whole entry, looked up): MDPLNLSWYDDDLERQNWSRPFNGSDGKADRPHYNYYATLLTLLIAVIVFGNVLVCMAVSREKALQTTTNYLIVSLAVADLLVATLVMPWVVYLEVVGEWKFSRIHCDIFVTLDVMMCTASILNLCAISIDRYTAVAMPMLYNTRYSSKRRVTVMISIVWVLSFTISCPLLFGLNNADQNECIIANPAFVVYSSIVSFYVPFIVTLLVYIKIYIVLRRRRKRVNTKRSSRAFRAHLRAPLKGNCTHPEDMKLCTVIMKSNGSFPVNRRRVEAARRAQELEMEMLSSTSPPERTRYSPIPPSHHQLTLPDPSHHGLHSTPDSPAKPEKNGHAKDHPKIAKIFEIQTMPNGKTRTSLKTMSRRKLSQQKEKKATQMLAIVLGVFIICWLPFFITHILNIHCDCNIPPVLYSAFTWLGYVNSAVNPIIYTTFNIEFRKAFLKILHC
KiSS-1 receptor (Homo sapiens), sequence (Q969F8 whole entry, looked up): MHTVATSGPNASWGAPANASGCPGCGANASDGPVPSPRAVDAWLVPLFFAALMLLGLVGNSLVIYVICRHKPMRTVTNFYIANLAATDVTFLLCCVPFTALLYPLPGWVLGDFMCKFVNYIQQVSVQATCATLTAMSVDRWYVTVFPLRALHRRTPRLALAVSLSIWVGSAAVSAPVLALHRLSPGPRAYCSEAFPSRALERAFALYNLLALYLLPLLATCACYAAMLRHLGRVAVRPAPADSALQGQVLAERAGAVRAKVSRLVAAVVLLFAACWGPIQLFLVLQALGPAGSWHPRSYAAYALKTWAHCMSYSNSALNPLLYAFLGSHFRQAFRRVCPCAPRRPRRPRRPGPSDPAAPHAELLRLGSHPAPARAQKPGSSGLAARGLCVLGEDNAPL
5-hydroxytryptamine receptor 2A (Homo sapiens), sequence (P28223 whole entry, looked up): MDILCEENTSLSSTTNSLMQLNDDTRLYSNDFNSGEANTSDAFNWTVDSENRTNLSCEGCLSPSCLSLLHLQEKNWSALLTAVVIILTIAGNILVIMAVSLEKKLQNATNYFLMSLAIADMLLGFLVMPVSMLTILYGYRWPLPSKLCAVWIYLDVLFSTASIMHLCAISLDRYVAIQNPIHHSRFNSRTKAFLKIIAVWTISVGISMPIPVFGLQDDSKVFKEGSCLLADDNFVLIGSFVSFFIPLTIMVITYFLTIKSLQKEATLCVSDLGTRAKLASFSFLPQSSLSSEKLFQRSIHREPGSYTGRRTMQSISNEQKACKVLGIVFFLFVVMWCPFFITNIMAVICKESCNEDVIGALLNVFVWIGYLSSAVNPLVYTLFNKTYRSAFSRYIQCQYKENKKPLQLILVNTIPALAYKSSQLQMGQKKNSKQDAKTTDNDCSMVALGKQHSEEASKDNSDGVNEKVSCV

As for `CON(C)C(=O)Nc1ccc(Cl)cc1`, the Potency entry in experiment [1], in experiment [2], in [3], in [4], in experiment [5] and in experiment [6] was “inactive” each time. In addition, the Potency entry in experiment [7], in experiment [8], in experiment [9], in [10], in [11] and in experiment [12] was “inactive” throughout. Moreover, the Potency result in experiment [13], in experiment [14], in experiment [15], in [16], in experiment [17] and in experiment [18] was “inactive” in each case. In addition, the Potency entry in experiment [19] and in experiment [20] was “inactive” throughout.
For `C1CCC2CCCCC2C1` (stereo not given), the Potency entry in experiment [1], in [2], in experiment [3], in [4], in experiment [5] and in experiment [6] was “inactive” in each case. Also, the Potency result in [7], in experiment [8], in [9], in [10], in experiment [11] and in experiment [12] was “inactive” throughout. In addition, the Potency entry in experiment [13], in experiment [14], in experiment [15], in [16], in [17] and in experiment [18] was “inactive” each time. The Potency entry in experiment [19] and in [20] was “inactive” throughout.
As for `CCCCOC(=O)c1ccccc1C(=O)OCc1ccccc1`, the Potency entry in experiment [1], in experiment [3], in experiment [4], in [5], in experiment [6] and in experiment [7] was “inactive” in each case. In addition, the Potency result in [9], in [10], in [11], in experiment [13], in experiment [14] and in experiment [15] was “inactive” throughout. For the same compound, the Potency result in experiment [16], in experiment [17], in experiment [18], in experiment [19] and in experiment [20] was “inactive” throughout. Moreover, the Potency entry in experiment [2] was “inactive and 68.6 µM (active)”; in [8] it was “inactive and 646 nM (active)”; in experiment [12] it was “inactive and 5.9 nM (active)”.
Consider `O=[N+]([O-])c1ccc(Cl)cc1`, for which the Potency result in [1], in [2], in [3], in experiment [4], in experiment [5] and in [6] was “inactive” in each case. Also, the Potency result in [7], in [8], in [9], in experiment [10], in [11] and in experiment [12] was “inactive” each time. The Potency result in experiment [13], in [14], in [15], in experiment [16], in experiment [17] and in experiment [18] was “inactive” each time. Further, the Potency entry in [19] and in experiment [20] was “inactive” each time.
In the case of `CNC(=O)N(C)c1nnc(C(C)(C)C)s1`, the Potency entry in [1], in experiment [2], in experiment [3], in experiment [4], in experiment [5] and in [6] was “inactive” each time. Also, the Potency entry in experiment [7], in experiment [8], in experiment [9], in experiment [10], in [11] and in [12] was “inactive” in each case. The Potency result in [13], in experiment [14], in experiment [15], in experiment [16], in [17] and in [18] was “inactive” throughout. Besides, the Potency entry in experiment [19] and in experiment [20] was “inactive” in each case.
`C=C(C)C(=O)OCC(CC)CCCC` (stereo not given): the Potency result in [1], in [2], in experiment [3], in experiment [4], in experiment [5] and in experiment [6] was “inactive” in each case. In addition, the Potency result in experiment [7], in experiment [8], in experiment [9], in [10], in experiment [11] and in [12] was “inactive” throughout. For the same compound, the Potency entry in experiment [13], in [14], in experiment [15], in experiment [16], in [17] and in experiment [18] was “inactive” in each case. In addition, the Potency result in experiment [19] and in [20] was “inactive” in each case.
